AmpC inh detg – qHTS Inhibitors of AmpC Beta-Lactamase (assay with detergent); Potency, µM (top dose mostly 114 µM), most hits filed as inhibitors; AmpC hydrolysis of nitrocefin, absorbance 480 nm, 0.01% Triton; actives 0.041% (n = 370,000); P00811; note: nearly all actives have a fitted effect of over 25% in size
Target sequence (P00811 whole entry, looked up): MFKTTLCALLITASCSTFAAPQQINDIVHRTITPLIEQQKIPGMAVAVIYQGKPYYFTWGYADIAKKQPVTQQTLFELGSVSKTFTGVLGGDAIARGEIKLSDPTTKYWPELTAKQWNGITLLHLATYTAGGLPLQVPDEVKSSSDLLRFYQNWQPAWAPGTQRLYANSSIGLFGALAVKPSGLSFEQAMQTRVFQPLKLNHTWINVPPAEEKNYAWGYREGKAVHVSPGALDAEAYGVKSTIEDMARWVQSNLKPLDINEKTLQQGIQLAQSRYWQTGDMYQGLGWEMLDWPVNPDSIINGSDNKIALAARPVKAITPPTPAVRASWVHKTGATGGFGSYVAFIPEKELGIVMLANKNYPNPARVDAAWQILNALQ
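AmpC (5.3 nM in the dispensed reagent) in 20 mM phosphate pH 7.0 with 0.01% (detergent screen) or 0.0001% Triton X-100 was preincubated with compounds for 15 min at room temperature. Nitrocefin was then added from an 800 uM solution, and hydrolysis was followed at 480 nm.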
Sm TGR inh – qHTS Assay for the Inhibitors of Schistosoma Mansoni Peroxiredoxins | purified TGR, DTNB reduction, TNB absorbance 405 nm | Potency, µM (doses to about 114 µM), actives largely listed as inhibitors | actives 3% (n = 360,000) | AID 485364, 2010; note: nearly all actives have a fitted effect of over 60% in size
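First, TGR (20 nM dispensed) and NADPH were mixed with compound. Second, a 15 min room-temperature incubation followed. Third, further NADPH and then DTNB were added to start the reaction. Finally, TNB absorbance was monitored kinetically.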
AmpC inh no detg – qHTS Inhibitors of AmpC Beta-Lactamase (assay without detergent). P00811. AmpC nitrocefin hydrolysis, absorbance 480 nm, 0.0001% Triton. Potency, µM (series often up to 57.1 µM), usual class: inhibitors. actives 0.52% (n = 330,000). AID 485341, 2010; note: nearly all actives have a fitted effect of over 20% in size
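AmpC (5.3 nM in the dispensed reagent) in 20 mM phosphate pH 7.0 with 0.01% (detergent screen) or 0.0001% Triton X-100 was preincubated with compounds for 15 min at room temperature. Nitrocefin was then added from an 800 uM solution, and hydrolysis was followed at 480 nm.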
A number is an active result; – = inactive; ? = inconclusive; · = not tested or not shown; [ ] = another dose, or the depositor's remark. This is a sample that favours compounds with a hit; in the whole collection about 3.3% have one here. Calls come from the whole dose curve; as a rule, active = well fitted curve in the direction sought with a large enough effect; inconclusive = small, poorly fitted or top-dose-only effect, or another doubt; inactive = no such curve, though single readings can be large; an effect the other way counts as inactive or inconclusive.

SMILES | AmpC inh detg | Sm TGR inh | AmpC inh no detg
COc1ccc(Nc2oc(COc3ccccc3OC)nc2C#N)cc1 | – | 18µM | –
Cc1ccc(C(=O)NCC(=O)OCC(=O)NC2CCCC(C)C2C)s1 (configuration not stated) | – | – | –[11.4 µM]
O=C(NCC(c1ccco1)S(=O)(=O)c1cccs1)c1ccc(Cl)cc1 (configuration not stated) | – | 14.1µM | ·
O=C(Cc1ncc(C(F)(F)F)cc1Cl)NC1CC1 | ? | – | –
O=C(CN1CCCN(Cc2ccccc2Cl)S1(=O)=O)Nc1ccc2c(c1)OCCO2 | – | – | ·
Cc1cccc(N2C(=O)CC(Cn3nc(C)cc3C)C2=O)c1 (configuration not stated) | – | – | –
COc1ccccc1OCc1cc(C(=O)N2CCN(C)C(c3ccccc3)C2)no1 (configuration not stated) | – | – | –
CCCn1c(=O)[nH]c(=O)c2c(C(=O)OCC)cc(-c3cccs3)nc21 | – | – | –
COc1ccccc1C(=O)COC(=O)CCCN=C1NS(=O)(=O)c2ccccc21 | – | – | –
COc1ccc(C2=NN(C(=O)CCC(=O)O)C(c3ccc(OC)c(OC)c3)C2)cc1 (configuration not stated) | – | 22µM | –
Cc1ccc2c(c1)Sc1c(ccc3ccccc13)N2 | – | – | –
COc1ccc(N2C(=O)/C(=C/c3cc(C)n(-c4ccc(C)cn4)c3C)C(=O)NC2=S)c(OC)c1 | – | ? | –
COc1ccccc1NC(=O)CSc1nc(-c2cccc(Cl)c2)nc2c1Cc1c(CO)cnc(C)c1O2 | – | 20µM | ·
CC(C)COc1ccc(C(=O)N(CC(=O)Nc2ccccc2C(F)(F)F)Cc2ccco2)cc1 | ? | – | –
O=C(O)/C=C/C(=O)NCc1ccccc1 | – | 50.1µM | –
COc1nc(N)c(S(=O)(=O)c2ccccc2)cc1C#N | – | – | –
Cc1ccccc1N1CCN(Cc2ccc([N+](=O)[O-])o2)CC1 | – | 35µM | –
COC(CNC(=O)c1cn(C)c2ccc(S(=O)(=O)N(C)C3CCCCC3)cc2c1=O)OC | – | – | –
O=C(Nc1ccc(S(=O)(=O)Nc2ncccn2)cc1)c1cc(=O)c2ccccc2o1 | – | – | ·
Cc1nc2ccc(Br)cn2c1C(=O)N/N=C\c1ccc(C(C)C)cc1 | ? | – | –
O=C(CCc1nnc(C2CCCCC2)o1)N1CCN(C2CCCCC2)CC1 | – | 56µM | –
CCOc1cc2[nH]c(=O)n(CCCCC(=O)N3CCN(c4ccccc4OC)CC3)c(=O)c2cc1OCC | – | – | ·
Cc1cc(NC(=O)NC(=O)c2ccccc2)no1 | – | – | –
Cn1c(=O)c2c(ncn2CC(=O)N/N=C/C=C/c2ccccc2[N+](=O)[O-])n(C)c1=O | – | – | –
O=c1[nH]c(=S)n(Cc2ccco2)c(O)c1C=NCc1cccs1 | – | ? | 18µM
SMILES | AmpC inh detg | Sm TGR inh | AmpC inh no detg
CC(C)CN(CC(C)C)c1ccc(C=C2C(=O)NC(=S)NC2=O)cc1[N+](=O)[O-] | – | 1.1µM | –
O=C1[C@@H]2[C@H](C(=O)N1Cc1ccco1)[C@H]1C=C[C@@H]2C1 | – | 50µM | –
Cc1ccc(-n2c(=O)c3c(c4cc(C)ccc4n3C)n(CC(=O)Nc3c(C)cccc3C)c2=O)cc1 | – | – | ·
N#Cc1c2ccc(O)cc2n2ccccc12 | – | ? | –
O=c1sc2ccccc2c(N2CCOCC2)c1[N+](=O)[O-] | – | 40µM | –
Cc1ccccc1C(=O)NC(C(=O)Nc1nc2c(s1)CCCC2)C(C)C (configuration not stated) | – | – | –
Cc1cc(C)c(S(=O)(=O)N2CCCCC2CCNC(=O)C(=O)NCc2ccccn2)c(C)c1 (configuration not stated) | – | – | –
CN(C(=O)NC(=O)C1=C(N2CCOCC2)/C(=C/c2ccccc2)CC1)S(C)(=O)=O | – | 15.8µM | –
Nc1nc(SCc2ccc(F)cc2)ns1 | – | – | –
O=C(/C=C/c1ccccc1)NC(=S)Nc1ccc(N2CCOCC2)c(Cl)c1 | – | – | –
Cc1nc2ccccc2c2oc(C(=O)NC3CC3)cc12 | – | – | –
O=C(CSc1ccccc1)NCc1ccco1 | – | – | –
CC(=O)c1c(C)[nH]c(-c2ccccc2)nc1=S | – | – | –
CN(C)N1C(N)=C(C#N)C(c2cccc3ccccc23)C2=C1CC(c1ccccc1)CC2=O (configuration not stated) | – | – | –
CCN1C(=O)[C@H]2[C@@H](c3ccc(-c4cccc(Cl)c4)c(OC)c3)N3CCCC[C@@]3(C(=O)OC)[C@H]2C1=O | · | · | –
O=C(N/N=C/C1CC2CCC1C2)c1c[nH]c2ccccc12 (configuration not stated) | – | – | –
